Most compounds without a hit are left out; they make up all but 10% or so of the library.
HP1b binding inh: blocks HP1-beta chromodomain binding to methylated histone tails. AlphaScreen HP1-beta / biotin-H3K9me3 peptide binding. AID 540317. 0.56% of 390,000 active. Potency, µM (series often up to 114 µM), for inactives: at the highest dose activity change, negative = inhibition, usual class: inhibitors. P83916; further: nearly all actives have a fitted effect of over 70% in size
Target sequence (P83916 whole entry, looked up): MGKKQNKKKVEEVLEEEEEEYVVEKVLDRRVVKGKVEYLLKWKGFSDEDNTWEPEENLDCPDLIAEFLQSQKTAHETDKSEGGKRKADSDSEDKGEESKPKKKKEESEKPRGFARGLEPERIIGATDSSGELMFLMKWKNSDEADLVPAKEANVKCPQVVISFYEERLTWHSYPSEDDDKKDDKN
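HP1-beta protein (50 nM final) preincubated 30 min at room temperature with biotinylated H3(1-18)K9me3 peptide (50 nM) in PBS pH 7.4, 0.01% Tween-20, then compound added for 30 min. AlphaScreen streptavidin donor/nickel chelate acceptor beads (10 ug/mL final), 30 min dark, luminescence read.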
JMJD2A Tudor: blocks the human JMJD2A Tudor domain; O75164; 4.4% of 390,000 active; AlphaScreen JMJD2A-Tudor / H3K4me3 peptide binding; Potency, µM (doses to about 114 µM), inactives show at the top dose activity change, negative = inhibition, hits mostly inhibitors; AID 504339; further: on the % scale 0 is the no-effect control and ±100 the full control effect; nearly all actives have a fitted effect of over 50% in size
BAZ2B inh: inhibitors of human BAZ2B bromodomain; Potency, µM (highest dose often 114 µM), without a hit: top-dose activity change, negative = inhibition, most hits filed as inhibitors; 4.4% of 360,000 active; AlphaScreen BAZ2B-H3K14Ac peptide displacement; further: on the % scale 0 is the no-effect control and ±100 the full control effect; nearly all actives have a fitted effect of over 60% in size
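Protein-peptide AlphaScreen: BAZ2B 50 nM, b-H3K14Ac 50 nM, 1x PBS pH 7.4 + 0.01% Tween-20. Preincubation 30 min RT; cpd 30 min RT (top 110 uM); beads 20 min RT, light-protected.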
GLS inh: glutaminase GLS (human) inhibition | Potency, µM (highest dose often 45.5 µM), for the others: at the top dose activity change, negative = inhibition, actives largely listed as inhibitors | GLS enzymatic activity, qHTS titration | 0.21% of 410,000 active | AID 624170; further: on the % scale 0 is the no-effect control and ±100 the full control effect
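Two-point fluorescence kinetic (t0, 30 min RT) for hKGA; glutamate detected via glutamate oxidase–HRP–Amplex Red. Substrate: 1 mM L-glutamine solution; buffer 45 mM KH2PO4, pH 8.2.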
G9a block: blocks human histone lysine methyltransferase G9a. 8.8% of 350,000 active. G9a H3K9 monomethylation, AlphaScreen, 2 h. Potency, µM (titrated, usually from 102 µM), for inactives: at the top dose activity, negative = inhibition, hits mostly inhibitors. Q96KQ7; further: on the % scale 0 is the no-effect control and ±100 the full control effect; nearly all actives have a fitted effect of over 75% in size
Target sequence (Q96KQ7 913-1193 limits assumed): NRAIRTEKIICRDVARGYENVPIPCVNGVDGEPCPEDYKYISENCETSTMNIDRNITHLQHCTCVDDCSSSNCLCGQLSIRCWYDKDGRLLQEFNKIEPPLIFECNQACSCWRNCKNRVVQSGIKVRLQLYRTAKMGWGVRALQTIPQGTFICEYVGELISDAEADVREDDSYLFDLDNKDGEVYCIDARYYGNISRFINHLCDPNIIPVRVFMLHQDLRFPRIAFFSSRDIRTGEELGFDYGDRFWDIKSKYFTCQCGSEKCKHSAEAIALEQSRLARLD
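Compounds were preincubated with 20 nM G9a for 15 min, after which biotinylated H3K9 peptide (500 nM) and SAM (20 uM) started a 2 h room-temperature reaction. Monomethylated product was quantified by antibody-based AlphaScreen chemiluminescence.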
Active calls of the source: *; ? = inconclusive; nt = not tested or not shown; [ ] = another dose, or the depositor's remark. The call rests on the fitted dose curve; in most records, active means well fitted curve in the direction sought with a large enough effect; inconclusive means small, poorly fitted or top-dose-only effect, or another doubt; inactive means no such curve, though single readings can be large; an effect the other way counts as inactive or inconclusive. Potency means the concentration at half of the fitted maximal effect.

SMILES | HP1b binding inh | JMJD2A Tudor | BAZ2B inh | GLS inh | G9a block
CSCC[C@H](NC(=O)[C@H](Cc1ccccc1)NC[C@@H](NC[C@@H](N)CS)C(C)C)C(=O)O | nt | nt | nt | nt | 20µM*
N#Cc1c(NC(=O)CCC(=O)O)sc2c1CCCC2 | 19% | -8% | 10% | 21% | -3%[12.7 µM]
CSCc1ccc(C(=O)NC(C)c2cnn(-c3ccccn3)c2C)o1 (centres undefined) | 43% | 3% | -5% | -4% | 35µM*
CCc1nnc(N/N=C/c2ccccc2F)n1N | 36% | -1% | ? | ? | ?
O=C(CN1CCCCC1)N/N=C/c1ccccc1Br | 11% | -6% | ? | 9% | nt
COc1ccc(C(=O)NC(C(=O)N2CCc3ccccc32)C(C)C)cc1 (centres undefined) | 13% | -16% | -23% | 5% | 8%[59 µM]
CCOC(=O)N1CCN(C(=O)CNC(=O)c2nn(-c3ccc(OC)cc3OC)c(=O)c3ccccc23)CC1 | 51% | -4% | 5% | -19% | 45µM*
COc1ccc(NC(=S)NCCc2c[nH]c3ccccc23)cc1 | -25% | -33% | 45µM* | 5% | 32%[59 µM]
Cc1ccc(SCC(=O)NC2CCS(=O)(=O)C2)cc1 (centres undefined) | 24% | -7% | -8% | 0% | 1%
CCn1c(O)c(/C=N/n2cnnc2)sc1=S | -21% | 56µM* | ? | 6% | 18µM*
N#CCN1CCCC(C(N)=O)C1 (centres undefined) | 48% | 3% | 5% | -3% | -12%
CCN(CC)c1ccc(NC(=O)c2ccccc2OCC(=O)OC)cc1 | ? | 20µM* | 32µM* | 34% | nt
C/C(=N\NC(N)=S)c1ccc(-n2ccnc2)cc1 | 18% | -19% | -20% | 19% | ?
CCn1ccnc1CNCc1ccc(OCC(O)CN(C)Cc2ccccc2)cc1 (centres undefined) | 8% | ? | ? | 1% | nt
O=C(OCC(=O)N1CCc2ccccc21)c1c2c(nc3ccccc13)CCCC2 | 27% | -23% | -21% | -1% | ?
Cc1ncc(CN2CCCC(C(=O)Nc3ccc(-c4cscn4)cc3)C2)cn1 (centres undefined) | 33% | -14% | -4% | 1% | nt
C/C(=N/NS(=O)(=O)c1cc(C)ccc1C)c1ccncc1 | 53% | -17% | -14% | 10% | 40µM*
COc1ccc2c(CC(=O)OCC(=O)Nc3ccc(C)cc3)coc2c1 | 4% | -29% | 50µM* | -10% | -8%[12.7 µM]
COc1ccc(-n2c(C)cc(/C=C3\SC(=O)NC3=O)c2C)cc1 | 21% | ? | -23% | -20% | 22µM*
Cc1ccc(-c2cn3cccc(C)c3n2)cc1 | 26% | -22% | -9% | 0% | nt
COc1cccc(CN2CCN(S(=O)(=O)c3ccccc3)CC2)c1OC | ? | 28µM* | nt | 7% | nt
c1ccc(-n2c(Sc3cnccn3)nnc2-c2cccs2)cc1 | 46% | 4% | -3% | -3% | -2%[12.7 µM]
O=c1oc2cc(S(=O)(=O)NCCCO)ccc2c2ccc(S(=O)(=O)NCCCO)cc12 | 20% | -10% | -2% | -2% | -37%
COc1ccc(C)cc1S(=O)(=O)Nc1cc2c3c(c1)CCN3C(=O)CC2 | 37% | 3% | 11% | 3% | -2%[0.501 µM]
CC(CNC(=O)c1ccc(CSc2nc3ccncc3n2Cc2ccccc2)cc1)c1ccccc1 (centres undefined) | 57% | -8% | -4% | 1% | ?
SMILES | HP1b binding inh | JMJD2A Tudor | BAZ2B inh | GLS inh | G9a block
CC1Nc2ccc(C(=O)NC3CCCCC3)cc2NC1=O (centres undefined) | 42% | 0% | -17% | -3% | 35µM*
CCN1CCN(c2nc3ccccc3nc2C(C#N)C(=O)OC2CCCCC2)CC1 (centres undefined) | -23% | ? | ? | 16% | -6%[12.7 µM]
Cc1cc(Br)ccc1SCC(=O)OCC(=O)N1CCN(C(=O)c2ccco2)CC1 | 10% | -29% | ? | -5% | 45µM*
O=C(COc1ccc(Br)cc1)Nc1cc(S(=O)(=O)N2CCCCC2)ccc1N1CCCCC1 | -2% | -14% | 0% | 2% | -7%[59 µM]
CCOC(=O)C1=C(N)n2c(s/c(=C/c3ccccc3)c2=O)=C(C(=O)OCC)C1c1ccccc1 (centres undefined) | nt | nt | -24%[57.1 µM] | nt | 12%
COc1ccc(/C=N/NC2=NCCCCC2)cc1 | 45% | -13% | -3% | -2% | 28µM*
COc1cc(N2C(=O)C=CC2=O)c(OC)cc1Cl | 10µM* | 10µM* | -15% | 5% | 2.5µM*
CC(=O)c1sc(NC(=O)CCCOc2ccc(Cl)cc2)nc1C | 28% | -19% | 79µM* | 2% | ?
Cc1cc(C)nc(Nc2ccc(N3CCCC3)cc2)n1 | ? | 35µM* | 28µM* | 8% | ?
CCC1(C)CC(=O)N(c2ccc(C(=O)O)c(O)c2)C1=O (centres undefined) | 16% | -35% | -36% | -1% | 50µM*
CN(CC(=O)Nc1ccc(F)c(F)c1F)C(=O)C1CCCCC1 | 34% | 8% | nt | -5% | nt
Cc1cccc(C)c1NS(=O)(=O)c1ccc(-c2ccc(=O)[nH]n2)o1 | 37% | -9% | -1% | 16% | -2%[59 µM]
CCOc1cc(/C=C(/NC(C)=O)C(=O)O)cc(Cl)c1OCc1cccc(Br)c1 | 3%[57 µM] | ? | 50µM* | 17% | -10%[12.7 µM]
Cc1ccc2[nH]cc(C(=O)CN3CCN(c4ccccn4)CC3)c2c1 | 18% | -6% | -2% | 1% | 50µM*
O=C1N=C(c2ccccc2)S/C1=C\c1cccs1 | -74% | 22µM* | ? | 24% | 1.4µM*
Cc1ccc2oc(C(=O)N(Cc3ccc(N(C)C)cc3)CC3CCCO3)c(C)c2c1 (centres undefined) | ? | 50µM* | 11µM* | 21% | 28µM*
Cc1cc(OI)c(C(C)C)cc1-c1cc(C(C)C)c(OI)cc1C | nt | nt | nt | -16% | 7.9µM*
O=C(O)c1ccc(COc2ccccc2C=C2C(=O)c3ccccc3C2=O)cc1 | 8% | -11% | -2% | -10% | 1%[59 µM]
CC1CCCN(CCCNC(=O)C2CC(=O)N(c3ccc(F)c(Cl)c3)C2)C1 (centres undefined) | 18% | -13% | 0% | 2% | -2%[12.7 µM]
CC(C)COc1ccc(C(=O)CCN2CCCCC2)cc1 | 55% | -13% | -11% | 5% | 16µM*
OCC1O[C@@H](O[C@@H]2C(CO)OC(O)C(O)C2O)C(O)C(O)C1O (some centres undefined) | nt | nt | nt | 8% | -39%[12.7 µM]
CCOc1ccccc1NC1c2ccccc2C(=O)N1c1cccnc1 (centres undefined) | 7% | -16% | 7% | 20% | 79µM*
COc1ccccc1C(CCN(Cc1cccs1)C(C)=O)c1ccco1 (centres undefined) | 8% | -28% | 79µM* | -1% | 45µM*
